Compound activity deposited in PubChem by National Center for Advancing Translational Sciences (NCATS).
Compounds with a hit are over-represented: about 3.7% of the library has one in this group of screens.
FMDV antiviral – blocks foot and mouth disease virus; FMDV antiviral cell-based qHTS; Potency, µM (doses to about 57.9 µM), actives largely listed as inhibitors; hit rate 1.2% among 410,000; AID 1159524; calls by dose curve; tested in HEK293T cells; note: read-out not given here; nearly all actives have a fitted effect of over 45% in size
RE007 growth inh – less growth of the S. pombe RE007 Vpr strain; Potency, µM (series often up to 92.2 µM), most hits filed as inhibitors; hit rate 0.21% among 360,000; S. pombe RE007 Vpr strain, BacTiter-Glo ATP luminescence, 24 h; AID 651644; active = well fitted falling curve with a large enough effect; inconclusive = small, poorly fitted or top-dose-only effect; inactive = no such curve, though single readings can be large or run the other way; note: nearly all actives have a fitted effect of over 50% in size
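Fission yeast RE007 carrying one integrated HIV-1 vpr copy, seeded at OD 0.01 in PMG+AL medium with 23 nL pinned compound. Grown 24 h at 30 degrees; viability read by BacTiter-Glo luminescence after 5 min.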
Tb PYK inh – T. brucei pyruvate kinase inhibition; TbPYK enzyme, Kinase-Glo Plus ATP luminescence, 45 min; AID 624173; Potency, µM (highest dose often 76.8 µM), most hits filed as inhibitors; hit rate 0.12% among 410,000; Q57TT1; note: nearly all actives have a fitted effect of over 50% in size
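In this concentration-response screen, enzyme-free wells defined baseline while DMSO plates tracked drift. Each reaction combined TbPYK, substrate, compound and 130 uM ADP for 45 min at room temperature. Kinase-Glo Plus luminescence gave the signal.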
Sm TGR block – blocks Schistosoma mansoni thioredoxin glutathione reductase; Potency, µM (series often up to 114 µM), most hits filed as inhibitors; Q962Y6; purified TGR, DTNB reduction, TNB absorbance 405 nm; hit rate 3% among 360,000; note: nearly all actives have a fitted effect of over 60% in size
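Kinetic colorimetric format: TGR-catalysed, NADPH-driven DTNB reduction monitored via TNB absorbance. Enzyme dispensed at 20 nM; compound exposure 15 min at room temperature before reaction start.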
Each line names hits and unclear results; the compound was inactive in the other large screens. Unless noted, calls come from the whole dose curve; as a rule, active = well fitted curve in the direction sought with a large enough effect; inconclusive = small, poorly fitted or top-dose-only effect, or another doubt; inactive = no such curve, though single readings can be large; an effect the other way counts as inactive or inconclusive.

COc1cccc(Nc2ncc3ncc(=O)n(C)c3n2)c1	none (no result: RE007 growth inh, Tb PYK inh, Sm TGR block)
CCCCNC1=CC(=O)C(=O)c2ccccc21	FMDV antiviral 35µM
COc1cc(OC)c(OC)cc1CNC(=O)c1cc(S(=O)(=O)N(C)c2ccccc2OC)ccc1C	FMDV antiviral 28µM (no result: Sm TGR block)
COc1ccc2c(c1)CC/C(=C\c1ccc(C)o1)C2=O	Sm TGR block 22µM
CCCC(=O)Nc1ccc(C2C(=O)c3ccccc3C2=O)cc1	FMDV antiviral 10µM
Cc1ccc2[nH]nc(C(=O)N3CCOc4ccc(CN5CCc6sccc6C5)cc4C3)c2c1	none (no result: RE007 growth inh, Tb PYK inh, Sm TGR block)
Cc1cc(-c2ccco2)n2c(nc3ccccc32)c1C#N	FMDV antiviral inconclusive, Sm TGR block 50.1µM
CCN(CC)C(NC(=O)Cc1ccccc1)C(Cl)(Cl)Cl (configuration not stated)	Sm TGR block 17.8µM
Cc1ccc(C2=Nc3ccccc3NC(C)(c3ccc(C)o3)C2)o1 (configuration not stated)	Sm TGR block 35µM
Cc1ccc(S(=O)(=O)Cn2nnnc2C(C(C)C)N2CCSCC2)cc1 (configuration not stated)	Sm TGR block inconclusive (no result: FMDV antiviral)
N#CC1=C(N)C2=CCCC[C@H]2[C@H](c2ccccc2)C1(C#N)C#N	FMDV antiviral inconclusive, Sm TGR block 45µM
Cc1cc(C)c2nc(N3CCCC(C(=O)NCc4ccccc4F)C3)sc2c1 (configuration not stated)	none (no result: RE007 growth inh)
C=CCn1c(=O)[nH]c2cc(C(=O)N3CCN(c4cc(C)ccc4C)CC3)ccc2c1=O	none
Nc1nc(N2CCN(C(=O)c3ccco3)CC2)nc2ccccc12	none
COc1ccc(C(=O)N2CCN(c3ccc([N+](=O)[O-])c(NCCc4ccc(OC)c(OC)c4)c3)CC2)cc1	FMDV antiviral 8.91µM
Cc1cc(C(=O)CS(=O)(=O)c2ccccc2)cc(C)c1O	Sm TGR block 22µM
COc1ccc(S(=O)(=O)/N=C2/C=CC(=O)C(C)=C2C)cc1	Sm TGR block inconclusive
C=CCn1c(SCC(=O)NC2CCCC2)nc2scc(-c3ccco3)c2c1=O	Sm TGR block 11.2µM
COc1ccc(S(=O)(=O)CCC(=O)NCCc2ccc(C)cc2)cc1	Sm TGR block 31.6µM
CCOC(=O)c1cccc(NC(=O)COc2nsnc2N2CCOCC2)c1	FMDV antiviral 25µM
COC(=O)\C(C(C)=O)=C(/C=C/C=C/C=C/N(C)C)N(C)C	Sm TGR block 35µM
CCCCS(=O)(=O)/C=C\C=C/S(=O)(=O)CCCC	FMDV antiviral inconclusive, RE007 growth inh 8.91µM, Tb PYK inh inconclusive, Sm TGR block 2.24µM
COc1ccc(CNc2ncncc2-c2cccc(C#N)c2)c(OC)c1	none (no result: RE007 growth inh, Tb PYK inh, Sm TGR block)
CC1CCN(C(=O)CSc2c3c(nc4ccc(Cl)cc24)CCCC3)CC1	FMDV antiviral inconclusive (no result: RE007 growth inh)
COc1ccc(-c2nnc(SCc3cc(=O)c4cc(C)cc(C)c4[nH]3)n2C)cc1	FMDV antiviral 15.8µM (no result: RE007 growth inh)
Cc1ncc2c(c1CNC(=O)c1cncs1)CCN(C(=O)c1ccc(C(C)(C)C)cc1)C2	none (no result: RE007 growth inh, Tb PYK inh, Sm TGR block)
C#CC[N+](C)(C)CC#Cc1ccc(Cl)cc1	Sm TGR block 39.8µM
O=C1NC(=S)NC(=O)C1=Cc1c(Cl)cccc1Cl	FMDV antiviral 20µM (no result: Sm TGR block)
C=CCn1c(=O)[nH]c2cc(C(=O)N3CCN(c4cccc(Cl)c4)CC3)ccc2c1=O	FMDV antiviral 28µM
O=C(O)CCc1ccc(-c2cccs2)n1Cc1ccco1	Sm TGR block inconclusive (no result: FMDV antiviral)
CCOCCCNC(=S)Nc1ccc2nc(N3CCCC3)cc(C)c2c1	Sm TGR block 50.1µM
CC(C)(CNC(=O)c1cnn(-c2ncc3c(n2)-c2ccccc2CCC3)c1C1CC1)N1CCOCC1	none (no result: RE007 growth inh, Tb PYK inh, Sm TGR block)
S=c1[nH]nc(COc2ccc(Cl)cc2)n1-c1ccc(Cl)cc1	Tb PYK inh inconclusive
O=C1CN(C(=O)c2ccc(S(=O)(=O)N3CCCC3)cc2)C(c2ccccc2)c2cc(Cl)ccc2N1 (configuration not stated)	none (no result: RE007 growth inh)
COc1ccc(CNC(=O)c2ccc3c(c2)N(Cc2ccccc2)C(=O)c2ccccc2S3(=O)=O)cc1	none (no result: RE007 growth inh)
N#CC1=C(N)Oc2cc3ccccc3cc2C1c1cccnc1 (configuration not stated)	Sm TGR block inconclusive
C=CCNC(=O)Nc1ccc(F)cc1F	none
CC(=O)N1c2ccc(S(=O)(=O)N3CCCCCC3)cc2CC1C(=O)NCc1ccc(Cl)cc1 (configuration not stated)	none (no result: RE007 growth inh)
COc1ccc(CNC(=O)CCS(=O)(=O)c2ccc3c(c2)NC(=O)C(C)S3)cc1 (configuration not stated)	FMDV antiviral inconclusive
COc1ccc(CN2Cc3cnnn3-c3ccccc3C2C#N)cc1 (configuration not stated)	FMDV antiviral 25.1µM (no result: Sm TGR block)
c1ccc(CN=C2NN=C(c3ccccc3)CS2)cc1	none
Cc1ccc(C)c(-n2c(CCC(=O)O)ccc2-c2ccc(Cl)cc2)c1	Sm TGR block inconclusive (no result: RE007 growth inh)
Oc1ccccc1C1=NN(c2ccccc2)C(c2ccc(F)cc2)C1 (configuration not stated)	none
CCC(=O)Nc1ccc(C=C(C(C)=O)C(C)=O)cc1	FMDV antiviral 20µM, Sm TGR block inconclusive
CN(C)c1ccc(CC(=O)c2nc3ccccc3s2)cc1	Sm TGR block 39.8µM
COc1ccc(OC)c(C(c2c(O)nc(SC)[nH]c2=O)c2c(O)nc(SC)[nH]c2=O)c1	Tb PYK inh inconclusive, Sm TGR block 1.4µM
COc1cc(=O)n2c(c1C(=O)N(C)Cc1nonc1C)CCN(Cc1cccc3ccccc13)CC2	none (no result: RE007 growth inh, Tb PYK inh, Sm TGR block)
CN(C(=O)CC1C(=O)NCCN1Cc1ccoc1)C1CCOCC1 (configuration not stated)	none
O=C(Nc1cc(F)ccc1F)c1ccc(CN2CC(=O)N3CCCCC3C2=O)cc1 (configuration not stated)	none (no result: RE007 growth inh)
CCN(CC)S(=O)(=O)c1cc(NC(=O)C2CC(=O)N(Cc3ccccc3)C2)ccc1Cl (configuration not stated)	FMDV antiviral 11µM
O=C(CCl)N(c1ccccc1)C1CCS(=O)(=O)C1 (configuration not stated)	FMDV antiviral inconclusive, Sm TGR block 22µM (no result: RE007 growth inh)
Cc1ccc(N(CC(=O)NCc2ccc(OC(C)C)cc2)S(=O)(=O)N(C)C)cc1	FMDV antiviral inconclusive (no result: RE007 growth inh)
COc1cccc(C2(CC(=O)N3CCCCC3CO)CC(=O)N(C)C2=O)c1 (configuration not stated)	none (no result: RE007 growth inh, Tb PYK inh, Sm TGR block)
COc1ccc(CNC(=O)CCS(=O)(=O)c2ccc3c(c2)NC(=O)CS3)cc1	Sm TGR block 12.6µM
CCCc1nn2c(=O)cc(COC(=O)c3ccco3)nc2s1	none (no result: RE007 growth inh)
Cn1c(=O)n(-c2ccc3c(c2)OCO3)c2nc(-c3ccccc3)nc(C(N)=O)c21	none (no result: RE007 growth inh)
COC(=O)c1ccc2c(=O)n(CCCCCC(=O)O)c(=O)[nH]c2c1	FMDV antiviral 25µM
Cc1cc(N2CCCC2)nc2ccc(NC(=S)NC(C)C)cc12	Sm TGR block 12.6µM
O=[N+]([O-])c1ccc(/C=[N+](\[O-])CCO)o1	Sm TGR block inconclusive (no result: RE007 growth inh)
O=C(COc1ccc(Br)cc1CO)Nc1ccc(F)cc1	none
CCCC[C@]12Cc3cc(C#N)ccc3C(O1)c1c(cc(C)n(-c3ccccc3)c1=O)O2	none (no result: FMDV antiviral, RE007 growth inh, Tb PYK inh)
Cc1ccn2c(=O)c(NC(=O)c3cccc([N+](=O)[O-])c3C)c(C)nc2c1	none (no result: RE007 growth inh)
OCCC1CN(Cc2c(O)ccc3ccccc23)CCN1CCc1ccccc1 (configuration not stated)	Sm TGR block 0.63µM
N/C(Cc1ccc(Cl)cc1Cl)=N\OC(=O)c1cccs1	RE007 growth inh 17.8µM
